{"source": "PubChem BioAssay AID1259343", "about": "(VanderVen Lab, College of Veterinary Medicine, Cornell …, 2017)", "note": "Hit rate of the full screen: of about 6,200 compounds, about 2,900 (47%) were called active. The set was probably picked from earlier hits. The list shows a part of the results. Unmarked numbers belong to inactive results. No stated cut-off is given here; in the data, active means inhibition above about 50%; inactive means the rest."}
{"assay": "Mycobacterium tuberculosis growth inhibition, primary screen (AID 1259343)", "conditions": "inhibition: at 10 µM, stronger effect = higher value; outcome: 10 uM"}
{"smiles": "COc1ccccc1NC(=S)N=C1CCN(c2ccccc2)N1", "inhibition": "19.3%"}
{"smiles": "CN(Cc1cccc(-n2cccn2)c1)Cc1nc(Cc2ccccc2Cl)no1", "inhibition": "inactive"}
{"smiles": "O=C(CCl)N1CCN(c2cccc(Cl)c2)CC1", "inhibition": "79.1% (active)"}
{"smiles": "CC(=NNC(N)=S)c1ccc(C)cc1", "inhibition": "76.6% (active)"}
{"smiles": "CC(C)(C)c1ccc(Cn2cnc([N+](=O)[O-])n2)cc1", "inhibition": "65.2% (active)"}
{"smiles": "Nc1ccccc1Cc1ccc(O)cc1", "inhibition": "30.5%"}
{"smiles": "CC(C)CNC(=O)c1cn(Cc2ccc(F)cc2)nc1OCc1ccc(F)cc1", "inhibition": "13.6%"}
{"smiles": "CCC(CC)C(NC[c-]1[c-][c-][c-][c-]1)c1ccccc1.[Fe].[c-]1[c-][c-][cH-][c-]1", "note": "(configuration not stated)", "inhibition": "36.6%"}
{"smiles": "Brc1ccc2cc(Oc3ncccn3)ccc2c1", "inhibition": "5.33%"}
{"smiles": "Brc1ccccc1C=Nc1ccc2c(c1)OCO2", "inhibition": "94.3% (active)"}
{"smiles": "Fc1ccc(C2=CC(c3ccc4c(c3)OCO4)n3nc(C(F)(F)F)nc3N2)cc1", "note": "(configuration not stated)", "inhibition": "74.3% (active)"}
{"smiles": "NC(=O)c1ccc(CN2CCCc3cc(F)cc(F)c32)cc1", "inhibition": "17.5%"}
{"smiles": "COc1ccccc1OCCCCOc1ccc(I)cc1", "inhibition": "91.3% (active)"}
{"smiles": "COc1cccc(Cn2c(=O)c(C(=O)N3CCCC3)nn(-c3cc(C)cc(C)c3)c2=O)c1", "inhibition": "3.71%"}
{"smiles": "O=C(Cc1cc(-c2cc3ccccc3o2)on1)NCCCc1ccccc1", "inhibition": "93.4% (active)"}
{"smiles": "CN(Cc1nc(-c2ccccc2)no1)Cc1ccnc2ccccc12", "inhibition": "-26.1%"}
{"smiles": "CN(Cc1nc2ccccc2s1)C(=O)CCc1nnc(CCc2c[nH]c3ccccc23)o1", "inhibition": "22.7%"}
{"smiles": "CCC1CCCCN1C(=O)c1ccc(-c2cccc(Cl)c2)s1", "note": "(configuration not stated)", "inhibition": "81.8% (active)"}
{"smiles": "CC1(Cc2ccccc2F)C(=O)Nc2ccc(-c3cccnc3)cc21", "note": "(configuration not stated)", "inhibition": "55.3% (active)"}
{"smiles": "Cc1cc(C=Cc2ccc3cc(N(C)C)ccc3[n+]2C)c(C)n1-c1ccccc1", "inhibition": "inactive"}
{"smiles": "CCc1c(C)nc(-n2nc(C)cc2NC(=O)c2ccc(C(F)(F)F)cc2)[nH]c1=O", "inhibition": "101% (active)"}
{"smiles": "Cc1ccc(NC(=O)CNC(=O)c2ccccc2)cc1C", "inhibition": "-8.08%"}
{"smiles": "O=C(Nc1ccccc1-c1cn2c(CN3CCNCC3)csc2n1)c1cnc2ccccc2n1", "inhibition": "74.8% (active)"}
{"smiles": "CCc1ccc(C(C)NS(=O)(=O)CC2CCCCC2)cc1", "note": "(configuration not stated)", "inhibition": "24.7%"}
{"smiles": "Cc1ccc(N=Nc2cn[nH]c2C)cc1", "inhibition": "-8.23%"}
{"smiles": "N#Cc1c(Cl)cccc1NCC1CN(Cc2ccccc2)CCO1", "note": "(configuration not stated)", "inhibition": "57.3% (active)"}
{"smiles": "O=[N+]([O-])c1cccc2nsnc12", "inhibition": "-16%"}
{"smiles": "O=C(Cc1cc(-c2cc3ccccc3o2)on1)NCc1ccc(F)cc1", "inhibition": "22.7%"}
{"smiles": "Cc1cc(N2CCNCC2)nc(-c2ccc(C(F)(F)F)cc2)n1", "inhibition": "82% (active)"}
{"smiles": "CC(C)OC(=O)c1cn(-c2ccc(F)cc2)c(=O)c2ccccc12", "inhibition": "80.8% (active)"}
{"smiles": "COCc1ccc(CN2CCCC(C(=O)Nc3ccc(-c4cscn4)cc3)C2)o1", "note": "(configuration not stated)", "inhibition": "29%"}
{"smiles": "CCOC(=O)CNC(=O)CSc1ncnc2c1nnn2-c1ccc(OC)cc1", "inhibition": "-7.53%"}
{"smiles": "Fc1ccc(NN=C2c3ccccc3-c3ccccc32)cc1", "inhibition": "44.1%"}
{"smiles": "CC(C)(C)c1cc2nc(C(=O)O)cc(-c3cccc(F)c3)n2n1", "inhibition": "64.4% (active)"}
{"smiles": "FC(F)(F)CCc1ccnc(NCC2COc3ccccc3O2)n1", "note": "(configuration not stated)", "inhibition": "24.3%"}
{"smiles": "CCOc1ccc(Nc2cncc(Cl)n2)cc1", "inhibition": "72.5% (active)"}
{"smiles": "COc1ccc(Cn2c(C3CCCCC3)nc3oc4ccccc4c(=O)c3c2=O)cc1", "inhibition": "-20.8%"}
{"smiles": "Cn1cc(C(=O)Nc2cccc(C(F)(F)F)c2)c2[nH]c(=O)n(-c3ccc(F)cc3)c(=O)c21", "inhibition": "24.6%"}
{"smiles": "CCCCc1oc2ccccc2c1C1NC(=O)c2ccccc2N1", "note": "(configuration not stated)", "inhibition": "10.5%"}
{"smiles": "Cc1ccc(C(=O)NCCN(C)c2ccccc2)c(C)c1", "inhibition": "35.9%"}
{"smiles": "COc1ccccc1-c1c(C)[nH]n2c(=O)cc(-c3ccc([N+](=O)[O-])cc3)nc12", "inhibition": "77.8% (active)"}
{"smiles": "COc1ccc(OCCOc2ccccc2C#N)cc1", "inhibition": "56.9% (active)"}
{"smiles": "CCc1ccc(NC(=O)c2ccc(CN3CCCC3=O)cc2)cc1", "inhibition": "73.2% (active)"}
{"smiles": "S=C(NCC1CCCO1)N1CCc2ccccc2C1", "note": "(configuration not stated)", "inhibition": "19.9%"}
{"smiles": "Cc1cc(C)nc(SCc2cc(=O)n3[nH]c(C)c(-c4ccccc4)c3n2)n1", "inhibition": "100% (active)"}
{"smiles": "O=C1COc2ccc(C3=NNC(=Nc4ccccc4Cl)SC3)cc2N1", "inhibition": "11.7%"}
{"smiles": "C=Cc1ccc(C(=O)N2CCCC(Nc3ccc(F)cc3)C2)cc1", "note": "(configuration not stated)", "inhibition": "75.9% (active)"}
{"smiles": "COc1ccc(C(N)=S)cc1", "inhibition": "68.6% (active)"}
{"smiles": "CCCSc1nnnn1-c1ccc(O)cc1", "inhibition": "55% (active)"}
{"smiles": "O=c1[nH]nc(-c2ccccc2O)n1-c1ccc(Br)cc1", "inhibition": "-5.57%"}
{"smiles": "COCc1ccc(C(=O)NC2C3CC4CC(C3)CC2C4)cc1", "note": "(configuration not stated)", "inhibition": "75.8% (active)"}
{"smiles": "CC(C)CSc1nnc(C2CCCCC2)o1", "inhibition": "-1.92%"}
{"smiles": "COc1cccc(NC(=O)N2CCc3nc(Nc4cc(Cl)cc(Cl)c4)ncc3C2)c1", "inhibition": "33.2%"}
{"smiles": "O=C(O)c1c(NC(=O)C2CCCCC2)sc2c1CCC2", "inhibition": "79.8% (active)"}
{"smiles": "N#CC(=Cc1ccsc1)c1nc2ccccc2s1", "inhibition": "11.6%"}
{"smiles": "CC(NC(=O)COC(=O)c1ccccc1O)c1cccs1", "note": "(configuration not stated)", "inhibition": "88.8% (active)"}
{"smiles": "Cn1ccc(CC(=O)N2CCCC(C(=O)Nc3ccc(-c4ccco4)cc3)C2)c1", "note": "(configuration not stated)", "inhibition": "84.1% (active)"}
{"smiles": "Cc1nc2ccccn2c1C(=O)OCc1cc(-c2ccco2)on1", "inhibition": "33.3%"}
{"smiles": "Cc1ccc(-c2noc(-c3ccc(Br)o3)n2)cc1", "inhibition": "55.7% (active)"}
{"smiles": "O=C(O)/C=C/C=C/c1ccccc1", "inhibition": "38.2%"}
{"smiles": "CCCC1=NN(C(C)=O)C(C(=O)NCCCN2CCCCC2C)O1", "note": "(configuration not stated)", "inhibition": "-9.23%"}
{"smiles": "O=[N+]([O-])c1ccc(N2CCN(Cc3c(F)cccc3Cl)CC2)cc1", "inhibition": "86.5% (active)"}
{"smiles": "c1ccc2c(c1)[I+]c1ccccc1-2", "inhibition": "101% (active)"}
{"smiles": "Cc1sc2ncnc(N(C)Cc3nc(C4CC4)no3)c2c1C", "inhibition": "-15.9%"}
{"smiles": "Fc1cccc(F)c1-c1nc(CSc2nccc(C(F)(F)F)n2)cs1", "inhibition": "51.8% (active)"}
{"smiles": "Cc1cc(NCCOCCO)n2ncc(-c3ccc(Cl)cc3)c2n1", "inhibition": "-5.37%"}
{"smiles": "Cc1ccc(Cn2nnc3c(SCC(=O)OCc4ccccc4)ncnc32)cc1", "inhibition": "84.7% (active)"}
{"smiles": "CN=c1scc(-c2cccc(Br)c2)n1N=Cc1ccncc1", "inhibition": "13.7%"}
{"smiles": "CN(Cc1ccc2nsnc2c1)Cc1nc(-c2ccc3c(c2)OCO3)no1", "inhibition": "84.1% (active)"}
{"smiles": "Cc1ccc(NC2CCCN(C(=O)c3cc4ccccc4o3)C2)cc1C", "note": "(configuration not stated)", "inhibition": "inactive"}
{"smiles": "Cc1cc(=O)[nH]c(-n2nc(C)cc2NC(=O)c2cc(C(F)(F)F)cc(C(F)(F)F)c2)n1", "inhibition": "98.3% (active)"}
{"smiles": "Cc1ccc(OCC(=O)Nc2cc(-c3ccco3)nn2-c2nc(C)c(C)c(=O)[nH]2)cc1", "inhibition": "101% (active)"}
{"smiles": "CC(C)c1cc(=O)[nH]c(-n2nc(-c3cccs3)cc2NC(=O)c2cccs2)n1", "inhibition": "99.1% (active)"}
{"smiles": "CN1CCN(S(=O)(=O)c2ccc(SCCOc3ccccc3Cl)nc2)CC1", "inhibition": "90% (active)"}
{"smiles": "Cn1cc(C=NNc2ccccc2)c2ccccc21", "inhibition": "-30.1%"}
{"smiles": "CN1CCN(CC(O)COc2ccc(C34CC5CC(CC(C5)C3)C4)cc2)CC1", "note": "(configuration not stated)", "inhibition": "101% (active)"}
{"smiles": "O=P(NCc1ccccc1)(Oc1ccccc1)Oc1ccccc1", "inhibition": "81.5% (active)"}
{"smiles": "CCCc1cc(=O)[nH]c(-n2nc(C)cc2NC(=O)Cc2cccs2)n1", "inhibition": "-25.1%"}
{"smiles": "O=C(NCCc1ccc(Cl)cc1Cl)c1cn[nH]c1", "inhibition": "91.4% (active)"}
{"smiles": "COc1ccc(-c2cc(C(=O)O)n3nc(-c4ccc(Cl)cc4)cc3n2)cc1", "inhibition": "41.5%"}
{"smiles": "CNC(=S)Nc1ccc(Nc2ccccc2OC)cc1", "inhibition": "72.1% (active)"}
{"smiles": "CCn1cnnc1CCNS(=O)(=O)NCc1ccccc1", "inhibition": "-1.72%"}
{"smiles": "O=C(Cc1cc(-c2ccc3c(c2)OCO3)on1)NCc1cccs1", "inhibition": "90.9% (active)"}
{"smiles": "CCn1cc(NC(=O)c2cc3ccc(C(C)(C)C)cc3[nH]2)ccc1=O", "inhibition": "-0.51%"}
{"smiles": "Cc1ccc(S(=O)(=O)NC(=O)c2cccc(F)c2)cc1C", "inhibition": "79% (active)"}
{"smiles": "NC(=O)c1ccc(-c2nc(-c3ccc4c(c3)OCCO4)c(-c3ccccn3)[nH]2)cc1", "inhibition": "40.2%"}
{"smiles": "c1ccc(-c2nc3c(ccc4ccccc43)[nH]2)cc1", "inhibition": "89.8% (active)"}
{"smiles": "CC(C)c1ccc(-n2nnnc2SC(C)c2nnc(-c3ccc([N+](=O)[O-])cc3)o2)cc1", "note": "(configuration not stated)", "inhibition": "18.5%"}
{"smiles": "CCOC(=O)C1=C(O)/C(=C\\c2cccc(C)n2)SC1=Nc1cccc(F)c1", "inhibition": "-12.2%"}
{"smiles": "Fc1cc(NCc2ccccc2)nc(NCc2ccccc2)n1", "inhibition": "13.7%"}
{"smiles": "O=C(Nc1nccs1)c1ccc(COc2ccc(F)cc2)o1", "inhibition": "29.5%"}
{"smiles": "CN(C)CCCNc1cc(C(C)(C)C)nc2c(-c3ccccc3)cnn12", "inhibition": "74% (active)"}
{"smiles": "CC1Cc2ccccc2N1CCNC(=O)c1cc(Cl)ccc1F", "note": "(configuration not stated)", "inhibition": "8.76%"}
{"smiles": "Cc1cc(C)c(C(O)c2ncc(-c3cccc4ccccc34)[nH]2)c(C)c1", "note": "(configuration not stated)", "inhibition": "78.9% (active)"}
{"smiles": "NC(=NC1C2CC3CC(C2)CC1C3)Nc1ccc(I)cc1", "note": "(configuration not stated)", "inhibition": "42.8%"}
{"smiles": "c1ccc(CC[P+](c2ccccc2)(c2ccccc2)c2ccccc2)cc1", "inhibition": "62.6% (active)"}
{"smiles": "CN(C)CC[C@H](c1ccc(Cl)cc1)c1ccccn1", "inhibition": "35.8%"}
{"smiles": "COc1ccc(NC(=O)c2sc(=O)n(Cc3ccc(C)cc3)c2C)cc1", "inhibition": "79.5% (active)"}
{"smiles": "CCc1ccc(Nc2nnc(SCC(=O)NC3CCCC3)s2)cc1", "inhibition": "100% (active)"}
{"smiles": "COc1cccc(C(C)N(C)Cc2nc(-c3cccc(Cl)c3)oc2C)c1", "note": "(configuration not stated)", "inhibition": "-0.61%"}
{"smiles": "COc1ccc(-c2csc(-n3[nH]c(C)c(N=Nc4nccs4)c3=O)n2)cc1", "inhibition": "98.8% (active)"}
{"smiles": "CC(C(=O)O)c1ccc2c(c1)[nH]c1ccc(Cl)cc12", "note": "(configuration not stated)", "inhibition": "86% (active)"}
